Assay results reported in PubChem BioAssay (EPA / NIEHS).
The source made the active and inactive calls. The calls were made as follows: active = hit-call score of the fitted dose curve at least 0.9, where 1 is the maximum; inactive = score below 0.9.

Key:
Settings in all cases: mRNA level, 48 h; actives raise or lower the signal
[1] = read-out: Cytochrome P450 (CYP1A1), CYP1A1 (gene 1543); assay: LTEA_HepaRG_CYP1A1: Life Technologies and Expression Analysis (LTEA) Assay for Cytochrome P450 (CYP1A1) using HepaRG (AID 2283454)
How it was run: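 CYP1A1 transcript levels measured by Fluidigm qRT-PCR against three housekeeping genes, 48 h after chemical dosing of human HepaRG cells (highest concentration 100 uM, half-log steps, 0.5% DMSO vehicle). Gain or loss of signal fitted relative to DMSO.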

[2] = read-out: CFLAR gene, CFLAR (gene 8837); assay: LTEA_HepaRG_CFLAR: Life Technologies and Expression Analysis (LTEA) Assay for CFLAR gene using HepaRG (AID 2283455)
How it was run: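 Differentiated HepaRG cells in serum-free induction medium were exposed 48 h in duplicate to eight half-log concentrations up to 100 uM in 0.5% DMSO; mRNA measured by TaqMan qRT-PCR, normalized to ACTB, GAPDH, POLR2A; bidirectional fitting versus DMSO.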

[3] = read-out: Forkhead box O1 (FOXO1), FOXO1 (gene 2308); assay: LTEA_HepaRG_FOXO1: Life Technologies and Expression Analysis (LTEA) Assay for Forkhead box O1 (FOXO1) using HepaRG (AID 2283456)
How it was run: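 Differentiated HepaRG cells, in serum-free induction medium with 0.5% DMSO, exposed 48 h in duplicate to 8-point half-log series from 100 uM. FOXO1 mRNA measured by TaqMan qRT-PCR, normalized to ACTB, GAPDH, POLR2A; bidirectional fit versus DMSO.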

[4] = read-out: growth arrest and DNA damage 45 (GADD45A), GADD45A (gene 1647); assay: LTEA_HepaRG_GADD45A: Life Technologies and Expression Analysis (LTEA) Assay for growth arrest and DNA damage 45 (GADD45A) using HepaRG (AID 2283458)
How it was run: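 Differentiated HepaRG cells exposed 48 h in serum-free induction medium to 8 concentrations, top 100 uM in half-log steps, 0.5% DMSO. GADD45A mRNA quantified by qRT-PCR, normalized to ACTB, GAPDH and POLR2A; bidirectional fit versus DMSO.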

[5] = read-out: Forkhead box O3 (FOXO3), FOXO3 (gene 2309); assay: LTEA_HepaRG_FOXO3: Life Technologies and Expression Analysis (LTEA) Assay for Forkhead box O3 (FOXO3) using HepaRG (AID 2283459)
How it was run: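 Differentiated human HepaRG cells, 48 h post-plating, exposed in duplicate for 48 h in serum-free induction medium; 8-point half-log series from 100 uM in 0.5% DMSO. FOXO3 mRNA by TaqMan qRT-PCR, normalized to ACTB/GAPDH/POLR2A; bidirectional fit versus DMSO.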

[6] = read-out: ABC Transporter (ABCB1), ABCB1 (gene 5243); assay: LTEA_HepaRG_ABCB1: Life Technologies and Expression Analysis (LTEA) Assay for ABC Transporter (ABCB1) using HepaRG (AID 2283460)
How it was run: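 HepaRG cells exposed in duplicate for 48 h in serum-free induction medium to eight half-log concentrations up to 100 uM in 0.5% DMSO. ABCB1 mRNA quantified by qRT-PCR, normalised to ACTB, GAPDH and POLR2A; fitted bidirectionally versus DMSO.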

[7] = read-out: growth arrest and DNA damage 45 (GADD45B), GADD45B (gene 4616); assay: LTEA_HepaRG_GADD45B: Life Technologies and Expression Analysis (LTEA) Assay for growth arrest and DNA damage 45 (GADD45B) using HepaRG (AID 2283461)
How it was run: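 Transcript level quantified by Fluidigm TaqMan qRT-PCR with three housekeeping genes for normalization, analyzed for up- or down-regulation against 0.5% DMSO. HepaRG cultures dosed 48 h at eight half-log concentrations up to 100 uM, duplicates.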

[8] = read-out: ABC Transporter (ABCC3), ABCC3 (gene 8714); assay: LTEA_HepaRG_ABCC3: Life Technologies and Expression Analysis (LTEA) Assay for ABC Transporter (ABCC3) using HepaRG (AID 2283462)
How it was run: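 Transcript level by TaqMan qRT-PCR, normalised to three housekeeping genes, fitted in both directions relative to vehicle. Chemicals tested in duplicate at eight half-log concentrations up to 100 uM for 48 h on HepaRG cells (0.5% DMSO).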

[9] = read-out: ABC Transporter (ABCB11), ABCB11 (gene 8647); assay: LTEA_HepaRG_ABCB11: Life Technologies and Expression Analysis (LTEA) Assay for ABC Transporter (ABCB11) using HepaRG (AID 2283463)
How it was run: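 Differentiated human HepaRG cells in serum-free induction medium, dosed in duplicate for 48 h. Eight-point half-log series from 100 uM in 0.5% DMSO; ABCB11 mRNA by qRT-PCR, normalized to ACTB, GAPDH, POLR2A, fitted bidirectionally versus DMSO.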

Measured: AC50

CC(C)CC(C)O (stereo not drawn)
active: [1] 50 µM
inactive: all other assays above

OCC(CO)(CO)CO
inactive: all assays above

CNC(C)=O
active: [1] 75.2 µM
inactive: all other assays above

Cc1ncc([C@@H](CCCCCCc2ccc3c(n2)NCCC3)CC(=O)O)cn1
active: [1] 50 µM
inactive: all other assays above

COc1cc(C(C)C)c2c(c1)S(=O)(=O)N(COc1cc(=O)n3cccc(OCCN4CCCCC4)c3n1)C2=O
active: [2] 19.5 µM | [5] 19.4 µM | [6] 21.3 µM | [8] 22.1 µM | [9] 17.5 µM
inactive: [1] | [3] | [4] | [7]

CCCOc1ccc(S(=O)(=O)N2CCN(CC)CC2)cc1-c1nc2c(CC)n(Cc3ccccn3)nc2c(=O)[nH]1
active: [1] 59.8 µM | [6] 2.87 µM | [9] 27.7 µM
inactive: all other assays above

Nc1ccn([C@@H]2O[C@H](CO)[C@@H](O)[C@@H]2O)c(=O)n1
active: [1] 77.3 µM
inactive: all other assays above

CCCC(CCC)C(=O)O
active: [1] 64.3 µM
inactive: all other assays above

O=C(O)[C@H](O)[C@@H](O)C(=O)O
not listed: [1]
inactive: all other assays above

CCOc1ccc2[nH]cc(C(=O)NCc3ccccc3)c(=O)c2n1
active: [1] 34 µM
inactive: all other assays above

CCCCN1C(=O)[C@@H]([C@H](O)C2CCCCC2)NC(=O)C12CCN(Cc1ccc(Oc3ccc(C(=O)O)cc3)cc1)CC2
active: [1] 2.16 µM | [2] 2.28 µM | [3] 6.4 µM | [5] 4.14 µM | [6] 2.24 µM | [7] 21.5 µM | [8] 4.37 µM | [9] 0.849 µM
inactive: [4]

C[C@@H](Oc1ccc(CNC(=O)c2cccnc2Oc2ccc3c(c2)OCO3)c(F)c1)C(=O)O
inactive: all assays above

CCCCCCCCCCCCCCCCOS(=O)(=O)O
active: [1] 14.9 µM | [9] 41.1 µM
inactive: all other assays above

CCc1ccc(O)c(C(C)(C)C)c1
active: [1] 50 µM
inactive: all other assays above

CCCCCCCC1CCC(=O)O1 (stereo not drawn)
not listed: [1] | [6] | [9]
inactive: all other assays above

CCCCCOC(C)=O
inactive: all assays above

CC(C)c1nnc2ccc(-c3ocnc3-c3cc(F)ccc3F)cn12
active: [1] 29.9 µM | [8] 50 µM | [9] 81 µM
inactive: all other assays above

O=C(O)c1ccc2c(c1)nc(C(=O)NC1CCN(C3CC3)CC1)n2Cc1cc(-c2ccc(Cl)s2)on1
active: [1] 12 µM
inactive: all other assays above
